Results as given in PubChem BioAssay.
The source made the active and inactive calls. Unless noted, how the calls were made is not given here.

Experiments:
[1] = test system: Wnt5a (protein binding on small-molecule microarray); assay: small molecules binding Wnt5a protein – biophysical, small-molecule microarray, 635/667 nm fluorescence, primary screen (AID 1142); details: 635 nm fluorescence, higher = more signal;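 further: fluorescence read at 667 nm with signal to noise per printed feature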
[2] = ATP-based viability of Huh7 replicon cells – cell-based, CellTiter-Glo luminescence, basal, 48 h, cytotoxicity control for HCV replication inhibitor project, primary screen (AID 1143); details: higher = more signal, called active from +8 up or from −8 down;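 further: Huh7 hepatoma cells carrying a hepatitis C replication reporter with no stimulus; test concentration not given here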
[3] = Pseudomonas biofilm growth suppression – PAO1 strain, BacTiter-Glo luminescence, LB-PBS, primary screen (AID 1144); details: P. aeruginosa PAO1 biofilm, 12 h, higher = more signal
[4] = basal CRE-LacZ reporter activity in PC12 – cell-based, unstimulated, primary screen (AID 1145); details: no forskolin, luminescence, 4.5 h, higher = more signal, called active from +8 up or from −8 down
[5] = forskolin-driven CRE-LacZ activity in PC12 – cell-based, CRE-LacZ reporter, forskolin-stimulated, primary screen (AID 1146); details: luminescence, 4.5 h, higher = more signal, called active from +8 up or from −8 down;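 further: PC12 cells with 6xCRE LacZ reporter stimulated by forskolin 10 µM; beta-galactosidase reporter signal reflecting CREB driven transcription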
[6] = target: Streptavidin (Streptomyces avidinii) (UniProt P22629); assay: compounds binding control protein streptavidin – biophysical, small-molecule microarray, 635/667 nm fluorescence, artefact control for SMM compound annotation, primary screen (AID 1147); details: higher = more signal;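 further: signal reflects streptavidin binding to arrayed compounds as a control protein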
Chain of Streptavidin (Streptomyces avidinii) (P22629 whole entry, looked up): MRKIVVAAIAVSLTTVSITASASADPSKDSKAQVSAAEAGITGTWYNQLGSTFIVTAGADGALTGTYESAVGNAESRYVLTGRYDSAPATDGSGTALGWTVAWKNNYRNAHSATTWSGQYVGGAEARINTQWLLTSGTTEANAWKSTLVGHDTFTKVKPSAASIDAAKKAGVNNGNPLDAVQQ

[7] = probe aInhba binding on compound microarray – biochemical, small-molecule microarray, 635/667 nm fluorescence, primary screen (AID 1148); details: higher = more signal;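 further: score merges 667nm spot fluorescence with signal-to-noise for antibody binding to printed compounds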
Torsin-1A (Homo sapiens) [8] = target: Torsin-1A (Homo sapiens) (UniProt O14656); assay: TOR1A wild-type binding on microarray – cell lysate, small-molecule microarray, lysate, 635/667 nm, primary screen (AID 1149); details: COS7 hTOR1A-WT lysate, 635 nm fluorescence, higher = more signal
Chain of Torsin-1A (Homo sapiens) (O14656 whole entry, looked up): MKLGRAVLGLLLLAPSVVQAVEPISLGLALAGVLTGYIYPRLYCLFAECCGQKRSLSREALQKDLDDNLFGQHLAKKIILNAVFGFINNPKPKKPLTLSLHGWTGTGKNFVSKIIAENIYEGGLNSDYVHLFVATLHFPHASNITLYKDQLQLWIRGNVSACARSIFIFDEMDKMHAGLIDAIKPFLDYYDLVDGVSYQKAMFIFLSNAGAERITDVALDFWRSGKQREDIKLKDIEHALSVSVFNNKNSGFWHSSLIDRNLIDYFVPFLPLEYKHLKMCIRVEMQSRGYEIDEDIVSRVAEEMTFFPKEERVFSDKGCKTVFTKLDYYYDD

Torsin-1A (Homo sapiens) [9] = target: Torsin-1A (Homo sapiens) (UniProt O14656); assay: torsin A mutant lysate binding on microarrays – cell lysate, small-molecule microarray, COS7 lysate, 635/667 nm fluorescence, primary screen (AID 1150); details: COS7 hTOR1A mutant lysate, 635 nm fluorescence, higher = more signal;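 further: score pools 667 nm emission and signal to noise measuring lysate protein binding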
[10] = test system: Sonic hedgehog protein (Shh); assay: Sonic hedgehog microarray binding compounds – biochemical, small-molecule microarray, 635/667 nm fluorescence, primary screen (AID 1151); details: 635 nm fluorescence, higher = more signal;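 further: Shh protein binding to compounds spotted on small-molecule microarray slides; score combines spot fluorescence intensity with signal-to-noise across triplicate slides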
[11] = optical density shifts of acrAB sulA E. coli – strain DRC41, OD650, 48 h, E. coli filamentation inducer project, primary screen (AID 1152); details: higher = more signal, called active from +8 up or from −8 down;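 further: E. coli MC1000 strain DRC41 lacking acrAB efflux pump and sulA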
[12] = probe aLefty1 binding on compound microarray – biochemical, small-molecule microarray, 635/667 nm fluorescence, primary screen (AID 1153); details: higher = more signal;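 further: score merges spot fluorescence with signal-to-noise ratio from the scanned slide images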
[13] = plasmodial surface anion channel blockers, osmotic lysis – cell-based, P. falciparum Indochina, OD700, 1 h, primary screen (AID 1154); details: P. falciparum Indochina infected RBC osmotic lysis, higher = more signal, called active from +8 up or from −8 down
[14] = plasmodial surface anion channel blockers, osmotic lysis – cell-based, P. falciparum Indochina, OD700, 2 h, primary screen (AID 1155);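 further: lysis reports solute entry through the parasite surface anion channel PSAC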; details: P. falciparum Indochina infected erythrocytes, higher = more signal, called active from +8 up or from −8 down
[15] = changes in parasitized red cell lysis, either direction – P. falciparum Indochina, OD700, 3 h, PSAC antagonist project, primary screen (AID 1156); details: P. falciparum-infected erythrocytes, osmotic lysis, higher = more signal, called active from +8 up or from −8 down
[16] = plasmodial surface anion channel blockers, osmotic lysis – cell-based, P. falciparum Indochina, OD700, 18 h, primary screen (AID 1157); details: P. falciparum Indochina infected erythrocytes, osmotic lysis OD700, 18 h; higher = more signal, called active from +8 up or from −8 down
[17] = S6 kinase pathway phospho-S6 level changes – cell-based, A549, cytoblot, luminescence, serum-stimulated, primary screen (AID 1158); details: 5 h, higher = more signal;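 further: serum-stimulated A549 lung adenocarcinoma cells; signal is phosphorylated S6 detected by cytoblot immunostaining with HRP secondary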
[18] = target: NADPH oxidase 2 (Homo sapiens) (UniProt P04839); assay: compounds shifting NOX2 Amplex Red fluorescence – cell-based, HEK293-NOX2, PMA-stimulated, NOX inhibitor project, primary screen (AID 1159); details: 45 min, higher = more signal, called active from +8 up or from −8 down; further: test concentration not given here
Chain of NADPH oxidase 2 (Homo sapiens) (P04839 whole entry, looked up): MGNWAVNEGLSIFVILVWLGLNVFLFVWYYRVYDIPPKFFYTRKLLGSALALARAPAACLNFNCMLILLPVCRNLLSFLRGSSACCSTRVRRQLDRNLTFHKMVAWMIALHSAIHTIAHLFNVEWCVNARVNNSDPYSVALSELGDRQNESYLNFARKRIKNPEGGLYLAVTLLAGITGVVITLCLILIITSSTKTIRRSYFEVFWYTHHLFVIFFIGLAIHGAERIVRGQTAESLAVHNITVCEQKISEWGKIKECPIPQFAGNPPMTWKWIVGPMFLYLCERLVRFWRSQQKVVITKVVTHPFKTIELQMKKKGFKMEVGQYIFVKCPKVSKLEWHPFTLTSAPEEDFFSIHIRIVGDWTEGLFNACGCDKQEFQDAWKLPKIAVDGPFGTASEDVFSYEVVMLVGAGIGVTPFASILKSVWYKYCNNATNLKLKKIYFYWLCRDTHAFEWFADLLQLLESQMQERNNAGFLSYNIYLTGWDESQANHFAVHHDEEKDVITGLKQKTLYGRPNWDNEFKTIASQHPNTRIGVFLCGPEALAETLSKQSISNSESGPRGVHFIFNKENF

[19] = target: NADPH oxidase 4 (Homo sapiens) (UniProt Q9NPH5); assay: compounds shifting NOX4 Amplex Red fluorescence – cell-based, HEK293-NOX4, tetracycline-induced, NOX inhibitor project, primary screen (AID 1160); details: HEK293-NOX4, Amplex Red H2O2 fluorescence, 45 min; higher = more signal, called active from +8 up or from −8 down
Chain of NADPH oxidase 4 (Homo sapiens) (Q9NPH5 whole entry, looked up): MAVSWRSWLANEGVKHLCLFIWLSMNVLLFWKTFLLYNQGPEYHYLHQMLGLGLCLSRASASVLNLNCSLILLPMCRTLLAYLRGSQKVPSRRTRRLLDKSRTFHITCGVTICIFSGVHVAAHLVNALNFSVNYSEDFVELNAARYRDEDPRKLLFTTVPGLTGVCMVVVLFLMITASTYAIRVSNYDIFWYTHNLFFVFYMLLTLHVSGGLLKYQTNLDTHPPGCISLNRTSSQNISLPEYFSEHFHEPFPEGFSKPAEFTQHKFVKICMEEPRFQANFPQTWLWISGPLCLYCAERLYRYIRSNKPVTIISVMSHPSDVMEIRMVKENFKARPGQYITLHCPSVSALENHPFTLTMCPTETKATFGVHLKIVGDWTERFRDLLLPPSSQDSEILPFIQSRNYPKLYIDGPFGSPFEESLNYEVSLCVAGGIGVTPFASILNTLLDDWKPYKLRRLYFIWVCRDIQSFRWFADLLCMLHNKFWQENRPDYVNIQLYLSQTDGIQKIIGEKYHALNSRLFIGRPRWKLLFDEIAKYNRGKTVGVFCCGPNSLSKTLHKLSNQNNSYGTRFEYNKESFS

[20] = target: NADPH oxidase 5 (Homo sapiens) (UniProt Q96PH1); assay: compounds shifting NOX5 Amplex Red fluorescence – cell-based, HEK293-NOX5, NOX inhibitor project, primary screen (AID 1161); details: HEK293-NOX5, ionomycin, 45 min, higher = more signal
Chain of NADPH oxidase 5 (Homo sapiens) (Q96PH1 whole entry, looked up): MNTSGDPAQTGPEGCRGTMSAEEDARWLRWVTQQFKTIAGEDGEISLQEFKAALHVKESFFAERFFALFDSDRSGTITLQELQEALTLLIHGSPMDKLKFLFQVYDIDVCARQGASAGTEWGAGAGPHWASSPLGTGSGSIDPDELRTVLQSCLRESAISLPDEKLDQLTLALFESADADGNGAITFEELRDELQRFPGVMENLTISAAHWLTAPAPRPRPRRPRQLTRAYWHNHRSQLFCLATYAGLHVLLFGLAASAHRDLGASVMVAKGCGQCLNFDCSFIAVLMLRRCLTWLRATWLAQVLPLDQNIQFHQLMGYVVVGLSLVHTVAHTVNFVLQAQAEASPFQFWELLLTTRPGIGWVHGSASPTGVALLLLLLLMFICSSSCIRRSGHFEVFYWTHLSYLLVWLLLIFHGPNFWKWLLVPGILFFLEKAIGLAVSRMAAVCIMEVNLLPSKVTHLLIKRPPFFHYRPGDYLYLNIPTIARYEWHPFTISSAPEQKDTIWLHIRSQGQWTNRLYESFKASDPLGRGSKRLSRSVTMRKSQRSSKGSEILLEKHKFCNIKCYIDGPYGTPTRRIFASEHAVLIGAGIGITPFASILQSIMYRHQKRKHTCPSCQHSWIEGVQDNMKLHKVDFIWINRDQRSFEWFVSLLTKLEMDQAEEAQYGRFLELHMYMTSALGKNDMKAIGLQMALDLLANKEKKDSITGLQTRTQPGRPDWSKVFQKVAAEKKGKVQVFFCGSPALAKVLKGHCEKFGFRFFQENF

SMILES | composite z-score [1] | z-score [2] | z-score [3] | z-score [4] | z-score [5] | composite z-score [6] | composite z-score [7] | composite z-score (Torsin-1A (Homo sapiens) [8]) | composite z-score (Torsin-1A (Homo sapiens) [9]) | composite z-score [10] | z-score [11] | composite z-score [12] | z-score [13] | z-score [14] | z-score [15] | z-score [16] | z-score [17] | z-score [18] | z-score [19] | z-score [20]
COC(=O)[C@@]1(Cc2ccc(F)cc2)[C@H]2c3cc(C(=O)N4CCCC4)n(Cc4ccccn4)c3C[C@H]2CN1C(=O)c1ccccc1 | 0.739 | -1.56 (inactive) | 0.261 (inactive) | 0.966 (inactive) | 1.35 (inactive) | 0.498 | 0.522 | -0.578 | 0.738 | -0.138 | -1.9 (inactive) | 0.0479 | 2.2 (inactive) | 0.404 (inactive) | 0.893 (inactive) | 0.987 (inactive) | 0.0347 | 0.553 (inactive) | -1.33 (inactive) | -2.47
NC(=O)NCC#Cc1ccc2c(c1)[C@]1(C(=O)N2)[C@H](c2ccc(OCCO)cc2)N2[C@H](c3ccccc3)[C@H](c3ccccc3)OC(=O)[C@H]2[C@@H]1C(=O)NC[C@H](O)c1ccccc1 | -0.138 | -2.86 (inactive) | 0.0532 (inactive) | -0.671 (inactive) | -0.648 (inactive) | 0.079 | -0.0195 | -0.17 | -0.288 | 0.398 | 2.63 (inactive) | 0.0183 | 1.06 (inactive) | -0.573 (inactive) | -0.88 (inactive) | -1.81 (inactive) | 0.713 | 2 (inactive) | 0.314 (inactive) | 0.742
NC(=O)NCC#Cc1ccc2c(c1)[C@]1(C(=O)N2)[C@H](c2ccc(OCCO)cc2)N2[C@H](c3ccccc3)[C@H](c3ccccc3)OC(=O)[C@H]2[C@@H]1C(=O)O | -0.129 | -4.1 (inactive) | -0.626 (inactive) | 0.155 (inactive) | -0.719 (inactive) | -0.204 | -0.128 | -0.101 | 0.141 | -0.501 | 0.53 (inactive) | -0.0536 | 2.54 (inactive) | -0.7 (inactive) | 0.623 (inactive) | -1.3 (inactive) | 1.61 | 1.97 (inactive) | 0.325 (inactive) | -0.441
[N-]=[N+]=Nc1ccccc1[C@@H]1OC(c2ccc(OCCCO)cc2)=N[C@]1(CCS(=O)(=O)c1ccccc1)C(=O)NCC(O)CO (stereo not given in full) | -0.0534 | -1.33 (inactive) | -0.27 (inactive) | 0.0827 (inactive) | 0.0767 (inactive) | 1.54 | 0.0051 | 1.37 | 1.61 | -0.475 | 0.401 (inactive) | 0.165 | 28.9 (active) | 27.2 (active) | 1.08 (inactive) | 2.07 (inactive) | -0.158 | -3.11 (inactive) | -0.18 (inactive) | -1.16
CN(C)C(=O)[C@@]1(Cc2ccccc2CN=[N+]=[N-])COC(c2ccc(OCCCO)cc2)=N1 | 0.0037 | -3.16 (inactive) | -0.632 (inactive) | -1.34 (inactive) | -1.65 (inactive) | -0.0988 | -0.0288 | -0.184 | 0.715 | -1.22 | 2.37 (inactive) | 0.236 | 25.9 (active) | 11.1 (active) | 4.63 (inactive) | 1.67 (inactive) | 0.0188 | -4.96 (inactive) | -1.37 (inactive) | -3.41
C=C(/C(=C/C[C@@H](OC(C)=O)c1cccc(OCCO)c1)c1cnc2ccccc2c1)C(C)C | 1 | -1.69 (inactive) | -1.04 (inactive) | 0.769 (inactive) | 1.32 (inactive) | 0.208 | 0.0013 | 1.83 | 1.29 | 2.05 | 0.509 (inactive) | 0.0582 | 12.5 (active) | 2.52 (inactive) | 1.24 (inactive) | 0.895 (inactive) | 0.328 | -1.71 (inactive) | -0.885 (inactive) | -1.73
COc1ccc(C(O)C2C=CC3C(=O)N(c4ccccc4)C(=O)C3N2Nc2ccc(C#N)cc2)cc1OCc1ccccc1 (stereo not given) | 0.512 | 0.0667 (inactive) | -0.753 (inactive) | 1.39 (inactive) | 0.338 (inactive) | 1.65 | 0.274 | 0.056 | 1.12 | -0.189 | -1.37 (inactive) | 0.482 | 9.41 (active) | 2.2 (inactive) | 0.918 (inactive) | 1.27 (inactive) | -0.98 | -1.69 (inactive) | -2.41 (inactive) | -2.45
CC(C)C[C@@H]1NC(=O)[C@@H]2C[C@H](C(=O)NCCCCCCNC(=O)CS)[C@H](c3cccc(OCCO)c3)N2C1=O | 0.971 | 0.0734 (inactive) | -0.253 (inactive) | 0.688 (inactive) | 0.0025 (inactive) | 1.22 | 0.159 | 1.15 | 1.18 | 2.38 | -1.05 (inactive) | 0.196 | 7.13 (inactive) | 1.57 (inactive) | 1.01 (inactive) | 0.792 (inactive) | -0.485 | 1.56 (inactive) | 0.427 (inactive) | -0.196
